The source of these data is PMC5700166.

Common to all, as to assay: protein-binding microarray (PBM); PBM: ~300 nM protein, 6 mM HEPES pH 7.8, 80 mM KCl, 0.5 mM EDTA, 0.5 mM EGTA, 6% glycerol, 35 ng/ul poly-dIdC, 1% milk, 1 h, room temperature; Ap Aiptasia and Nv Nematostella (sea anemones) / Co Capsaspora / Aq Amphimedon (sponge) / Dm Drosophila / Hu human; RHD is the Rel homology domain; high values mean tight binding
Holding throughout (conditions): dsDNA, one strand shown

One test has as its target T1, GST-Ap-NF-kB RHD (Exaiptasia pallida (Aiptasia), UniProt A0A913YAJ5 2-422).
T1 sequence: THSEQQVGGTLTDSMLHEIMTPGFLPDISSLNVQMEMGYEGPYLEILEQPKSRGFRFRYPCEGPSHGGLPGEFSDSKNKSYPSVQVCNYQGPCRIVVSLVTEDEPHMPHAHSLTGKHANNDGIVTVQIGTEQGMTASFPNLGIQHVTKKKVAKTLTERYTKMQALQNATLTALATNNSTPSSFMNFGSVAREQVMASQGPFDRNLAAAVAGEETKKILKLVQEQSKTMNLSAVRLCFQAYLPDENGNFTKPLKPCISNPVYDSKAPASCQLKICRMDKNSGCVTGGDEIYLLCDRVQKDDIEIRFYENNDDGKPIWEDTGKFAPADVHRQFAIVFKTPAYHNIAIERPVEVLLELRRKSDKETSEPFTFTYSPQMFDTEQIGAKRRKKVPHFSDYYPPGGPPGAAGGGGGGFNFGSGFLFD

Test [1] has as its target T2, GST-Nv-NF-kB (Cys allele) (Nematostella vectensis, UniProt E5G601 2-411).
T2 sequence: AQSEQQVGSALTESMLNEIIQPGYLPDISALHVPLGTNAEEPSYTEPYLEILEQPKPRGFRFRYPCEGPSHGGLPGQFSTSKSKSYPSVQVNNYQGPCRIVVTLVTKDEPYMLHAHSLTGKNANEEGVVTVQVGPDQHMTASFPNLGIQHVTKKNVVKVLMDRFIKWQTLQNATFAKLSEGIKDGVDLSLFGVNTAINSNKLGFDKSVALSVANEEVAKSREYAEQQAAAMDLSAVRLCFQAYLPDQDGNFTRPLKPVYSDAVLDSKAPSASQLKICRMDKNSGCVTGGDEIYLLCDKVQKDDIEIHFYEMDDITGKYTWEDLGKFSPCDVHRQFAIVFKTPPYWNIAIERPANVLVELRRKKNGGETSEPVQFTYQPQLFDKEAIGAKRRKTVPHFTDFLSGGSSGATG

For test [2], the target named is T3, GST-Nv-NF-kB (Ser allele) (Nematostella vectensis, UniProt A7UNT2 2-411).
T3 sequence: T2 sequence with Q21R, C66S, S207N, E215Q, V217A, E225K, A268E, D399E

The target of the next test is T4, GST-Co-NF-kB (Capsaspora owczarzaki, UniProt F1ARL5 200-546).
T4 sequence: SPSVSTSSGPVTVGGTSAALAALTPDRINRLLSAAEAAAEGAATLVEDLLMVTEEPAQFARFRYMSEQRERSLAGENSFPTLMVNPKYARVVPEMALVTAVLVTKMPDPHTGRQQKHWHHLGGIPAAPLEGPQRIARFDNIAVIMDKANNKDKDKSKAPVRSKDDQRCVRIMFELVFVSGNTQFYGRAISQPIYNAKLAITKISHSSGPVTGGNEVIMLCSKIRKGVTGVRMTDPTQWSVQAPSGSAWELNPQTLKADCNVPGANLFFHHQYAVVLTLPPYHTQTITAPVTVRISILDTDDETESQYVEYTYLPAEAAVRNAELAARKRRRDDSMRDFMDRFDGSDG

The target in the next test is T5, GST-Dm-Relish (Drosophila melanogaster, UniProt Q94527 99-473).
T5 sequence: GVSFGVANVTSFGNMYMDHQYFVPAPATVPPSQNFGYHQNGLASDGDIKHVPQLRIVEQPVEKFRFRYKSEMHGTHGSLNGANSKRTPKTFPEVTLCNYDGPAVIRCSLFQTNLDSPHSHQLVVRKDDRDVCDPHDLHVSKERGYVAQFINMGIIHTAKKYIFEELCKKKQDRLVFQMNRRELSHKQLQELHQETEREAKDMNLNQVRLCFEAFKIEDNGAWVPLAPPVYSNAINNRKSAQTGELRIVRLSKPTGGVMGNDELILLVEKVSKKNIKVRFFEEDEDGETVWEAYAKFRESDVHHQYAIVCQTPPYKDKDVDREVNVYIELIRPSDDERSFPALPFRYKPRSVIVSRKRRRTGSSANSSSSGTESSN

The target of a further test is T6, GST-Aq-NF-kB (Amphimedon queenslandica, UniProt A9Y5G7 2-389).
T6 sequence: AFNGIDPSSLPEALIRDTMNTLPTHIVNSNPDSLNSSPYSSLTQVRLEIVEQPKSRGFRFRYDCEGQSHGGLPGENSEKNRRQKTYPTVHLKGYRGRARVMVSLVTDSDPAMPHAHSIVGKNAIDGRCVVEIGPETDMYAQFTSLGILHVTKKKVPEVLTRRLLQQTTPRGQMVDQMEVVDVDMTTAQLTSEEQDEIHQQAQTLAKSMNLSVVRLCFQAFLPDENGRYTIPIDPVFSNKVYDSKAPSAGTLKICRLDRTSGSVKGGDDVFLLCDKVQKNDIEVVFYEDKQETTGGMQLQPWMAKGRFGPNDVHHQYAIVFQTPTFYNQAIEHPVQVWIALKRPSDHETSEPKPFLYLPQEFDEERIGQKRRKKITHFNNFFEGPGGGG

A further test has as its target GST-Hu-p50 (Homo sapiens, UniProt P19838 7-356).

Substitutions are numbered along the chain they refer to.

Chain of GST-Hu-p50 (P19838 7-356): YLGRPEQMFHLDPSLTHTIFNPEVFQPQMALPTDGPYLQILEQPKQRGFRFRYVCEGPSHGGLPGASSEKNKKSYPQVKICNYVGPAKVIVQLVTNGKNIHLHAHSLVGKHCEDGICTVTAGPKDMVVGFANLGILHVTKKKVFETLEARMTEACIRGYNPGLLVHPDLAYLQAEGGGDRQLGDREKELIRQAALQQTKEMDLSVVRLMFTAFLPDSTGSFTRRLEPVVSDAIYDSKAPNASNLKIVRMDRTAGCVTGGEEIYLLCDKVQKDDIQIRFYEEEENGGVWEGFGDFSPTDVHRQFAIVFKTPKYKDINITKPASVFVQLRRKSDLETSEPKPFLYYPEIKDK

For the sequence “CCGATTAACATCACGGGGGAATATGATGTTAATCGGGTCTTGATTCGCTTGACGCTGCTG”, the binding signal with GST-Ap-NF-kB RHD amounted to 8.53 z-score; in test [1], 7.14 z-score; in test [2], 7.03 z-score; in the test with GST-Co-NF-kB, 10.6 z-score; with GST-Dm-Relish it was 4.66 z-score; with GST-Aq-NF-kB, 5.84 z-score. In addition, the binding signal with GST-Hu-p50 was found to be 6.21 z-score.
Take “CCGATTAACATCAGAAATTCCCCTGATGTTAATCGGGTCTTGATTCGCTTGACGCTGCTG”: the binding signal came to 9.89 z-score in the test with GST-Ap-NF-kB RHD; 12.3 z-score in test [1]; 13.2 z-score in test [2]; 8.74 z-score with GST-Co-NF-kB; 8.87 z-score in the test with GST-Dm-Relish; 8.89 z-score with GST-Aq-NF-kB. Moreover, in the test with GST-Hu-p50, the binding signal was 7.96 z-score.
With “CCGATTAACATCAGGCCTTTCCCTGATGTTAATCGGGTCTTGATTCGCTTGACGCTGCTG”, the binding signal is 2.77 z-score in the test with GST-Ap-NF-kB RHD; 4.72 z-score in test [1]; 2.62 z-score in test [2]; 1.36 z-score with GST-Co-NF-kB; 5.87 z-score in the test with GST-Dm-Relish; 6.74 z-score with GST-Aq-NF-kB. Further, the binding signal with GST-Hu-p50 is 3.53 z-score.
For the sequence “CCGATTAACATCATTTTGGGGACTGATGTTAATCGGGTCTTGATTCGCTTGACGCTGCTG”, the binding signal with GST-Ap-NF-kB RHD stood at 2.93 z-score; in test [1], 3.66 z-score; in test [2], 3.16 z-score; with GST-Co-NF-kB it was 1.94 z-score; in the test with GST-Dm-Relish, 1.4 z-score; with GST-Aq-NF-kB, 4.11 z-score. For the same sequence, the binding signal with GST-Hu-p50 was 3.28 z-score.
Take “CCGATTAACATCAAGGAACTCCCTGATGTTAATCGGGTCTTGATTCGCTTGACGCTGCTG”: the binding signal in the test with GST-Ap-NF-kB RHD was 3.98 z-score; in test [1] it was 3.82 z-score; in test [2], 2.62 z-score; in the test with GST-Co-NF-kB it was 1.49 z-score; with GST-Dm-Relish it was 5.06 z-score; with GST-Aq-NF-kB it was 5.06 z-score. Also, the binding signal with GST-Hu-p50 turned out to be 3.54 z-score.
With “CCGATTAACATCACACAACCCCCTGATGTTAATCGGGTCTTGATTCGCTTGACGCTGCTG”, the binding signal with GST-Ap-NF-kB RHD was 5.16 z-score; in test [1] it was 3.73 z-score; in test [2], 4.93 z-score; with GST-Co-NF-kB, 2.31 z-score; with GST-Dm-Relish it was 4.91 z-score; with GST-Aq-NF-kB, 3.93 z-score. The binding signal in the test with GST-Hu-p50 amounted to 4.68 z-score.
Turning to “CCGATTAACATCAATAATTACCCTGATGTTAATCGGGTCTTGATTCGCTTGACGCTGCTG”, the binding signal was found to be 2.91 z-score with GST-Ap-NF-kB RHD; 4.26 z-score in test [1]; 4.81 z-score in test [2]; 3.12 z-score with GST-Co-NF-kB; 3.09 z-score in the test with GST-Dm-Relish; 3.72 z-score with GST-Aq-NF-kB. This sequence also returned a binding signal with GST-Hu-p50 of 3.55 z-score.
“CCGATTAACATCACATTTCCCCCTGATGTTAATCGGGTCTTGATTCGCTTGACGCTGCTG”: the binding signal in the test with GST-Ap-NF-kB RHD came to 6.84 z-score; in test [1] it was 6.99 z-score; in test [2], 10.2 z-score; with GST-Co-NF-kB it was 9.84 z-score; with GST-Dm-Relish, 4.03 z-score; with GST-Aq-NF-kB, 5.23 z-score. The binding signal with GST-Hu-p50 worked out at 6.55 z-score.
In the case of “CCGATTAACATCAAAAAACCACCTGATGTTAATCGGGTCTTGATTCGCTTGACGCTGCTG”, the binding signal came to 4.79 z-score with GST-Ap-NF-kB RHD; 5.1 z-score in test [1]; 7.1 z-score in test [2]; 1.37 z-score with GST-Co-NF-kB; 8.7 z-score with GST-Dm-Relish; 5.41 z-score with GST-Aq-NF-kB. The sequence also came in with a binding signal with GST-Hu-p50 of 6.81 z-score.
As to “CCGATTAACATCAGACTTTTCCCTGATGTTAATCGGGTCTTGATTCGCTTGACGCTGCTG”, the binding signal is 2.88 z-score with GST-Ap-NF-kB RHD; 4.94 z-score in test [1]; 5.24 z-score in test [2]; 4.28 z-score with GST-Co-NF-kB; 1.62 z-score with GST-Dm-Relish; 4.8 z-score with GST-Aq-NF-kB. This sequence also had a binding signal with GST-Hu-p50 of 3.13 z-score.
Regarding “CCGATTAACATCAGGGGAGATAATGATGTTAATCGGGTCTTGATTCGCTTGACGCTGCTG”, the binding signal in the test with GST-Ap-NF-kB RHD came out at 5.17 z-score; in test [1], 5.28 z-score; in test [2], 5.56 z-score; with GST-Co-NF-kB it was 6.03 z-score; with GST-Dm-Relish it was 1.79 z-score; with GST-Aq-NF-kB it was 2.74 z-score. This sequence displayed a binding signal with GST-Hu-p50 of 3.67 z-score.
As for “CCGATTAACATCAGGAATTCCCCTGATGTTAATCGGGTCTTGATTCGCTTGACGCTGCTG”, the binding signal with GST-Ap-NF-kB RHD was determined as 11.7 z-score; in test [1] it was 12.5 z-score; in test [2], 11.7 z-score; with GST-Co-NF-kB it was 7.64 z-score; with GST-Dm-Relish it was 9.99 z-score; in the test with GST-Aq-NF-kB it was 11.5 z-score. In addition, the binding signal with GST-Hu-p50 stood at 7.74 z-score.
